Out of some 310,000 compounds screened, about 2,200 (0.71%) showed an effect of 50% or more. The effect is printed as a negative number. The entries come from a sample that favours strong results as a whole.
target: human ether-à-go-go-related gene (hERG) potassium channel (human, UniProt Q12809); experiment: primary screen, population patch clamp on CHO cells stably expressing hERG; higher = less effect of the substance
Sequence (Q12809 whole entry, looked up): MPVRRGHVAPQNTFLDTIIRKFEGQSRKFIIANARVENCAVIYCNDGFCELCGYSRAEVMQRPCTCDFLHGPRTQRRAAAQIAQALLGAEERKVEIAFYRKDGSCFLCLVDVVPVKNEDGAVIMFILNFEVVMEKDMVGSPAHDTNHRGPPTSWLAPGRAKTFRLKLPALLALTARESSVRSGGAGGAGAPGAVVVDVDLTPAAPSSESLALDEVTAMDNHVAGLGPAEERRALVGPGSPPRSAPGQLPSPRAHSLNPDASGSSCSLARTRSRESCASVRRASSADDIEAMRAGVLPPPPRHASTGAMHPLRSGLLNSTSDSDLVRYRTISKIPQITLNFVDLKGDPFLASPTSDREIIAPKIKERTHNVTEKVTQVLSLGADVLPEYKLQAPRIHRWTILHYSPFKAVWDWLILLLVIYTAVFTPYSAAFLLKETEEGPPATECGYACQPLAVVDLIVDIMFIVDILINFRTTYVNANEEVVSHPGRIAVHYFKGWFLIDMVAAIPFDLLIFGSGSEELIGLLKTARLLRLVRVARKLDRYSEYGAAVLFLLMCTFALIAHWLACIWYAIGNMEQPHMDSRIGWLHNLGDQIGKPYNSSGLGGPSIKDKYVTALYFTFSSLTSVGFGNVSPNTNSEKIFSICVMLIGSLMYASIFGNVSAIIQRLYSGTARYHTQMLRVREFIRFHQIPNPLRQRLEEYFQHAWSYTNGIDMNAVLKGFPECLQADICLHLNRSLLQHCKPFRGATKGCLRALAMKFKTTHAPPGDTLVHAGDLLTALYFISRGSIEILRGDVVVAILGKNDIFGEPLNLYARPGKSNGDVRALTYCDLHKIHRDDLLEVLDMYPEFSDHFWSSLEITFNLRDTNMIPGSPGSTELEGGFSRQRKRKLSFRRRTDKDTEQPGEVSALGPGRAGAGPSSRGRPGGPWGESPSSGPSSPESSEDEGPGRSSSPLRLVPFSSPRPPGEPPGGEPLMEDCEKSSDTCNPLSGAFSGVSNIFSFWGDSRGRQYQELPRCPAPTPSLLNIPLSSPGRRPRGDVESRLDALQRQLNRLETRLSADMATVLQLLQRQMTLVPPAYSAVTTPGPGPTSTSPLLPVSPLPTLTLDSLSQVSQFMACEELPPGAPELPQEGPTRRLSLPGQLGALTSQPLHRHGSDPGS

SMILES	hERG current change (%, negative = inhibition) at 1uM
C=CCn1c(=N)c(C(=O)NCCCOC)cc2c(=O)n3ccccc3nc21	-22.3%
CCCNCc1cc(Br)ccc1OCC(=O)NCCc1ccccc1	-10.7%
CCn1c2ccccc2c2cc(NC(=O)COC(=O)c3ccccc3O)ccc21	15%
CC1CC(C)CN(C(=O)c2ccc(C(=O)c3ccccc3)cc2)C1 (centres unmarked)	-1.23%
O=C(N/N=C/c1cc(Br)cs1)c1ccc2c(c1)OCCO2	9.48%
CCC(=O)N1CCN(c2ccccc2NC(=O)c2ccc(-c3cccc([N+](=O)[O-])c3)o2)CC1	-3.2%
COc1ccccc1N1CCN(CC(=O)Nc2ccc3c(c2)OCCO3)CC1	-0.304%
COc1ccc(N2CCN(CC(O)COC(c3ccccc3)c3ccccc3)CC2)cc1 (centres unmarked)	-14.2%
N#Cc1ccc(NC(=O)c2cc(S(=O)(=O)N3CCOCC3)ccc2N2CCCC2)cc1	-58.9%
Cc1ccc(C(=O)N/C(=C\c2ccc(F)cc2)C(=O)NCCCn2ccnc2)cc1	-85.1%
Cc1ccc(C(C)NC(=O)CSc2ccc(S(=O)(=O)N3CCOCC3)cn2)cc1C (centres unmarked)	5.8%
Nc1nc(SCC(=O)c2ccc([N+](=O)[O-])cc2)n[nH]1	1.72%
N#CCCSc1ncnc2c1oc1ccccc12	4.55%
O=C(OCC(=O)N1CCCC1)c1c2c(nc3ccccc13)CCCCC2	9.48%
O=C(Oc1ccc(C(=S)N2CCOCC2)cc1)c1ccccc1[N+](=O)[O-]	21.2%
O=C(CSc1cccc2cccc(Cl)c12)NC1=NCCS1	2.37%
O=C(/C=C/c1ccc(Cl)cc1)N1CCN(c2ccc(Cl)cc2[N+](=O)[O-])CC1	-81.4%
CCOC(=O)Nc1ccc2c(c1)Nc1ccccc1S2	9.07%
COc1ccccc1-c1csc(NC(=O)c2ccc(N3C(=O)CCC3=O)cc2)n1	5.85%
O=C(c1ccco1)N1CCN(c2nc3ccsc3c(=O)s2)CC1	-74.5%
CCN1CCN(c2cc(C)c3cc(NC(=S)NCCCOC)ccc3n2)CC1	12.1%
OCC1(Cc2ccccc2)CCCN(Cc2cnn(-c3ccccc3)c2)C1 (centres unmarked)	-27.4%
Cn1nccc1NC(=O)NC(=O)c1c(Cl)cccc1Cl	8.82%

SMILES	hERG current change (%, negative = inhibition) at 1uM
O=C(CN(C(=O)C1COc2ccccc2O1)c1ccccc1)NCC1CCCO1 (centres unmarked)	-9.34%
CC(C)N(CC#CC(O)(c1ccccc1)c1ccccc1)C(C)C	-38.1%
S=C(Nc1ccc2snnc2c1)N1CCN(c2ccccn2)CC1	10%
COc1cccc(C(=O)CN2CCN(S(=O)(=O)c3cccc([N+](=O)[O-])c3)CC2)c1	6.87%
Cc1cccc(-n2c(/C=C/c3ccc([N+](=O)[O-])o3)nc3ccccc3c2=O)c1	2.06%
COc1ccc2[nH]c(C(=O)NCc3ccccc3)c(C)c2c1.Cl	10.3%
CCN1CCN(c2ccc(S(=O)(=O)N3CCCCC3)cc2NC(=O)c2ccc([N+](=O)[O-])s2)CC1	-13.8%
COc1cccc(C(=O)NCCCN2CCN(CCCNC(=O)c3cccc(OC)c3)CC2)c1	-65.2%
c1ccc(Nc2nn[nH]n2)cc1	10.1%
O=C(O)C(O)C(O)C(=O)O.O=C(c1ccc(F)cc1)C1CCN(CCn2c(=O)[nH]c3ccccc3c2=O)CC1	-9.52%
CN(C)CCCN(C(=O)c1ccco1)c1nc2ccc(Cl)cc2s1.Cl	-14.7%
Cc1cccn2c(=O)c3cc(C(=O)NCCN4CCOCC4)c(=N)n(Cc4ccc(F)cc4)c3nc12	-13.3%
Cc1ccc([N+](=O)[O-])c(OCCCN2CCC(Cc3ccccc3)CC2)c1.O=C(O)C(=O)O	-95.8%
CC(C)(C)c1ccc(COn2ccnc2)cc1	21%
CCCCCOc1ccc(CSC(=N)N)cc1[N+](=O)[O-].Cl	-3.45%
CCN(CC)CCCNC(=O)c1nn(-c2cccc(OC)c2)c(=O)c2ccccc12	-66.9%
COCc1nc(-c2ccc(-c3ccc(C)cc3)nc2OC)no1	4.81%
Cl.OC(COC(c1ccc(Cl)cc1)c1ccc(Cl)cc1)CN1CCc2ccccc2C1 (centres unmarked)	-6.99%
O=C(O)C(=O)O.O=[N+]([O-])c1ccc(OCCN2CCCCCC2)cc1	-74.5%
CC1CC(C)CN(CCCOc2ccccc2[N+](=O)[O-])C1.O=C(O)C(=O)O (centres unmarked)	5.91%
CCOc1ccc(CN2CCCC(CNC(=O)c3ccc(F)cc3)C2)cc1CO (centres unmarked)	-50.5%
CCCN(C(=O)CSc1nnc2ccccn12)C1CCS(=O)(=O)C1 (centres unmarked)	10.4%
Cc1cccn2c(=O)c3cc(C(=O)NCCc4ccccc4)c(=N)n(CC4CCCO4)c3nc12 (centres unmarked)	-91%

SMILES	hERG current change (%, negative = inhibition) at 1uM
Cc1ccc(SCc2nc3ccccc3n2CC(=O)Nc2c(C)cccc2C)cc1	6.88%
O=C(c1ccccc1)N1CCN(C(=O)c2ccc([N+](=O)[O-])cc2)CC1	-4.32%
COc1ccc(OCC(=O)Nc2ccc(OC)c(S(=O)(=O)N3CCCCC3)c2)cc1	-2.82%
O=C(O)C(=O)O.c1ccc(-c2ccccc2OCCCN2CCCCCC2)cc1	-52.7%
N#Cc1c(N)n(CCOC(=O)c2cccc([N+](=O)[O-])c2)c2nc3ccccc3nc12	13.1%
CCCCN(CCCC)CCCNC(=O)C12CN(Cc3ccccc3)CC1C(c1cccc([N+](=O)[O-])c1)=NO2 (centres unmarked)	-53.1%
O=C(c1cc2c([nH]c1=O)CCCC2)N1CCc2c([nH]c3ccccc23)C1c1ccccc1F (centres unmarked)	7.44%
Cc1cnc(-c2nnc(N(C)C(=O)c3cccnc3)s2)cn1	10.2%
O=C(NCCN1CCN(C(=O)c2ccc([N+](=O)[O-])cc2)CC1)C(=O)NCc1ccccc1	-85.9%
O=C(Cn1ncc2c1-c1ccccc1OC2)N1CCN(Cc2ccccc2)CC1	-58%
CC(C)(C)S(=O)(=O)c1cnc2c(-c3ccsc3)cnn2c1N	15.9%
CCC1C(=O)CC(c2ccccc2)NC1c1ccccc1 (centres unmarked)	5.67%
CC(C)CN(C(=O)CN1CCN(S(=O)(=O)c2ccccc2)CC1)c1c(N)n(CC(C)C)c(=O)[nH]c1=O	-2.18%
CCC(CC)C(=O)c1c[nH]c(C(=O)NCc2ccccn2)c1	8.96%
O=C(CN(Cc1ccccc1)S(=O)(=O)c1ccc(F)cc1)NCc1ccncc1	-9.19%
Cc1cc(C)nc(SCC(=O)c2ccc(O)c(O)c2)n1	16%
Cc1ccc(S(=O)(=O)N2CCN(c3ccccc3)CC2)cc1C	12.5%
Cl.O=C(CCN1CCOCC1)Nc1ccc(Cl)cc1	8.71%
O=C(c1ccc(OC2CCN(Cc3ccc(C(F)(F)F)cc3)CC2)cc1)N1CCCCC1	6.84%
C[C@@H]1CN=C2N(CCNC(=O)CCC3CCCCC3)[C@H](Cc3ccc(O)cc3)CN21	7.9%
CCCSc1nnc2n(N)c(=O)c3ccccc3n12	11.3%
C/C=C/c1ccc(OCCNCc2ccccc2)c(OC)c1.O=C(O)C(=O)O	4.38%
CC1CC(C)CN(Cc2nc(N)nc(Nc3ccc4ccccc4c3)n2)C1 (centres unmarked)	-61.1%

SMILES	hERG current change (%, negative = inhibition) at 1uM
CN1/C(=C\C(=O)c2ccco2)C(C)(C)c2ccccc21	4.59%
CCOC(=O)/C(C#N)=C1/C=CN(c2ccccc2)C=N1	7.43%
Cc1ccc(C(=O)NCCCNCCCNC(=O)c2ccc(C)nc2)cn1	-10.3%
Cc1cc(C(C)(C)CC(C)(C)C)ccc1OCCOCC[N+](C)(C)Cc1ccccc1.[Cl-]	-62%
CN1CCN(C(=O)c2cnn(-c3ccccc3)c2NC(=O)c2ccc(Br)cc2)CC1	-88.5%
Cn1c(=O)c2c(nc(NC3CCCCC3)n2CC(=O)C23CC4CC(CC(C4)C2)C3)n(C)c1=O	15.4%
CCC(=O)N1CCN(c2nc(C)nc3sc(C)c(C)c23)CC1	-54%
O=C(NCCN1CCOCC1)c1cc([N+](=O)[O-])cc([N+](=O)[O-])c1	12.5%
COCCNC(=O)c1cc2c(=O)n3cccc(C)c3nc2n(Cc2ccncc2)c1=N	-31.5%
Clc1ccc(-c2c[n+]3c(n2-c2ccccc2)SCC3)cc1.[Cl-]	3.68%
N#Cc1ccc(C(=O)Nc2cc(-c3ccccc3)nn2-c2ccccc2)cc1	0.56%
CC(CNC(=O)c1ccc(C#N)cc1)NC(=O)c1ccc(C#N)cc1 (centres unmarked)	-81.9%
CCSc1ccccc1C(=O)N1CCN(c2ccc([N+](=O)[O-])cc2)CC1	-41%
O=C(c1ccco1)N1CCN(Cc2cc(=O)c(OCc3ccc([N+](=O)[O-])cc3)co2)CC1	-29.4%
CCN(CC)/C(N)=N/c1nc(C)cc(C)n1	3.23%
Cn1cc(-c2nnnn2-c2ccccc2)c(=O)c2ccccc21	1.73%
COc1ccc(NC(=S)N(CCCN2CCOCC2)C(C)c2cc3cccc(OC)c3o2)cc1 (centres unmarked)	3.7%
Cl.c1ccc(CN2C3=NCCCN3c3ccccc32)cc1	-29%
Cl.OCCN1CCN(CCOc2ccccc2-c2ccccc2)CC1	6.46%
C=CCOC(=O)Nc1ccc(Cl)cc1NC(=O)OCC=C	0.411%

Source: PMC4336329 (PLoS ONE, 2015)
